Drawing on PubChem BioAssay, this text covers composite z-score, composite Z-score and z-score for 6 compounds.

One experiment concerns the target Albumin (Bos taurus) (UniProt P02769). Description: bovine serum albumin binders on microarray, profiling panel, artefact control for SMM control protein annotation, biochemical, small-molecule microarray, Alexa647 label, 635/667 nm fluorescence (AID 1118).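 Note: score merges 667 nm emission intensity and signal-to-noise per printed compound spot.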 The settings on record: BSA-A647 binding, fluorescence 635 nm, higher = more signal.
Experiment [1] can be described thus: small-molecule microarray binders of probe aXIP, primary screen, biochemical, NeuroSMM set, 635/667 nm fluorescence (AID 1119).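 Note: probe is the protein aXip251-270 applied at 1 µg/mL to compound-printed slides; binding of probe to printed compounds measured as 667 nm fluorescence plus signal to noise.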 As to conditions: higher = more signal, called active from +8 up or from −8 down.
Experiment [2] is described as follows: small-molecule binders of probe aNOTCH3, primary screen, biochemical, small-molecule microarray, 635/667 nm fluorescence (AID 1120).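 Note: probe is a biotin-tagged antibody raised against NOTCH3 rather than NOTCH3 protein; score merges spot fluorescence near 667 nm with spot signal to noise.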 The settings on record: higher = more signal.
A short description of experiment [3]: small-molecule binders of probe aNOTCH2, primary screen, biochemical, small-molecule microarray, 635/667 nm fluorescence (AID 1121).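 Note: score merges feature fluorescence read at 667 nm with its signal to noise.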 As to conditions: higher = more signal.
In experiment [4] the target is Carbonic anhydrase 2 (Homo sapiens) (UniProt P00918). Description: CAII small-molecule binders, profiling panel, biochemical, small-molecule microarray, Alexa647-labelled CAII (AID 1122). As to conditions: CAII-A647 binding fluorescence, higher = more signal.
A short description of experiment [5]: COS7 lysate on small-molecule microarray, probe aHis, 635 nm (AID 1123).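 Note: z-score combines 667nm fluorescence intensity with signal-to-noise per printed compound spot.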 The settings on record: COS7 cell lysate, fluorescence, higher = more signal.
Experiment [6] can be described thus: compound binding in COS7 lysate, probe aLAP1, primary screen, cell lysate, small-molecule microarray (AID 1124).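 Note: lysate comes from COS7 cells expressing LAP1 and is applied at 0.3 µg/mL; score merges spot fluorescence near 667 nm with signal-to-noise over triplicate slides.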 As to conditions: probe aLAP1, fluorescence, higher = more signal.
In the next experiment the test system is Sam68 (KHDRBS1). Description: Sam68 small-molecule binders, primary screen, biochemical, small-molecule microarray, 635 nm fluorescence (AID 1125).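 Note: score merges 667 nm channel intensity with signal to noise over triplicate slides.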 As to conditions: small-molecule microarray binding, higher = more signal.
The subject of experiment [7] is Chordin-like protein 2 (CHRDL2). Description: CHRDL2 small-molecule binders, primary screen, biochemical, small-molecule microarray, 635 nm fluorescence (AID 1126).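 Note: printed compound slides probed with Chrdl2 protein at 4 µg/mL for 1 h at 4 C; score merges 667 nm emission intensity with signal to noise over three replicate slides.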 The settings on record: small-molecule microarray binding, fluorescence 635 nm; higher = more signal.
The target in experiment [8] is Concanavalin-A (Canavalia ensiformis) (UniProt P02866). Description: ConA small-molecule binders, primary screen, artefact control for SMM control protein annotation, biochemical, small-molecule microarray, Alexa647 label, 635 nm (AID 1127).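 Note: z combines 667 nm emission intensity with signal-to-noise across three replicate slides.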 As to conditions: ConA-A647 binding fluorescence, higher = more signal.
Chain of Concanavalin-A (Canavalia ensiformis) (P02866 whole entry, looked up): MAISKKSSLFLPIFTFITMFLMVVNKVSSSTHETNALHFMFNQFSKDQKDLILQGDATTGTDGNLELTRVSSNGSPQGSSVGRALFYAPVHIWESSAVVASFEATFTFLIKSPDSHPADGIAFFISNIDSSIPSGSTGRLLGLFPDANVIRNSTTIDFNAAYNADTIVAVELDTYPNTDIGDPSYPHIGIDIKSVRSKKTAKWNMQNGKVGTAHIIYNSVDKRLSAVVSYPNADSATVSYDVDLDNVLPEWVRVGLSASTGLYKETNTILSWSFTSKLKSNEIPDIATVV
Experiment [9] is described as follows: anti-His antibody binders, primary screen, artefact control for SMM control protein annotation, biochemical, small-molecule microarray, 635 nm fluorescence (AID 1128).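 Note: score merges feature fluorescence with signal-to-noise for each printed compound spot.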 The settings on record: anti-His Alexa647 antibody binding, higher = more signal.
In experiment [10] the test system is Human papillomavirus type 1a E7 protein (residues 1-88). Description: HPV1a E7 small-molecule binders, primary screen, biochemical, small-molecule microarray, residues 1-88, 635 nm (AID 1129). The settings on record: small-molecule microarray binding, fluorescence 635 nm; higher = more signal.
Experiment [11] deals with Focal adhesion kinase 1 (Homo sapiens) (UniProt Q05397). Kind of experiment: small-molecule microarray binders of FAK, primary screen, biochemical, 635/667 nm fluorescence, BSA, DTT (AID 1130).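 Note: composite of spot emission at 667 nm and signal to noise over triplicate slides.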 As to conditions: PTK2 binding, 635 nm fluorescence, higher = more signal.
Chain of Focal adhesion kinase 1 (Homo sapiens) (Q05397 whole entry, looked up): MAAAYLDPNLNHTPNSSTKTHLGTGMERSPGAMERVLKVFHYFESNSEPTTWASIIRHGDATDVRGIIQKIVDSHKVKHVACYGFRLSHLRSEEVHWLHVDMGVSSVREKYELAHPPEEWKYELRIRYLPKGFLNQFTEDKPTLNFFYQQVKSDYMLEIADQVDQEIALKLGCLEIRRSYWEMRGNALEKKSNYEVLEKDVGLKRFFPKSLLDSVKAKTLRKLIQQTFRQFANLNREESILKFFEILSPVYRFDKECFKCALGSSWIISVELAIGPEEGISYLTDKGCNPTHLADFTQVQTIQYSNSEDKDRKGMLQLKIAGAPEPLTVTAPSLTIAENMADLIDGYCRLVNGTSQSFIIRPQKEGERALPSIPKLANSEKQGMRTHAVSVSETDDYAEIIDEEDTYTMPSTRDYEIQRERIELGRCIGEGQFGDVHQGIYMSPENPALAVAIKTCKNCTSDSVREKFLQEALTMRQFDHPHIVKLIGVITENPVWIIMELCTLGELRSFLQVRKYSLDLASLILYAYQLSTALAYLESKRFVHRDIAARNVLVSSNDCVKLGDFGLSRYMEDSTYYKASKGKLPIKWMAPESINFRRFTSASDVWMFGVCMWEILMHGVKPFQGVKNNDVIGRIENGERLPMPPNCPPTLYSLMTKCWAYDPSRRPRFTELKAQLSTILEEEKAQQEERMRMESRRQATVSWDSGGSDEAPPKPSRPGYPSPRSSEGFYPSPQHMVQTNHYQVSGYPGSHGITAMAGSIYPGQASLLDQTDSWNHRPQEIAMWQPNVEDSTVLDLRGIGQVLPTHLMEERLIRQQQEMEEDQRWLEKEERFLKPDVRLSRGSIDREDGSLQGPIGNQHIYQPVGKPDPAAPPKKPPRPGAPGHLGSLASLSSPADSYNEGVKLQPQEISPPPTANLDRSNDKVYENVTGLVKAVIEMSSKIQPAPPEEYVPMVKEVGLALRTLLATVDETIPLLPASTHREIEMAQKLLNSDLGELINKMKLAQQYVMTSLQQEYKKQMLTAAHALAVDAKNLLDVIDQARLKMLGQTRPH
The test system of experiment [12] is Fibrinogen (Alexa647-labelled). Description: fibrinogen binders on compound microarrays, profiling panel, artefact control for SMM control-protein annotation, biochemical, small-molecule microarray, 635/667 nm fluorescence (AID 1131).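 Note: z-score merges 667 nm fluorescence with per-spot signal-to-noise over triplicate slides.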 As to conditions: fibrinogen-A647 binding fluorescence, higher = more signal.
The target of experiment [13] is Follistatin (Homo sapiens) (UniProt P19883). Kind of experiment: follistatin binders on small-molecule microarrays, primary screen, biochemical, small-molecule microarray, 635/667 nm fluorescence (AID 1132). The settings on record: FST binding, 635 nm fluorescence, higher = more signal.
Chain of Follistatin (Homo sapiens) (P19883 whole entry, looked up): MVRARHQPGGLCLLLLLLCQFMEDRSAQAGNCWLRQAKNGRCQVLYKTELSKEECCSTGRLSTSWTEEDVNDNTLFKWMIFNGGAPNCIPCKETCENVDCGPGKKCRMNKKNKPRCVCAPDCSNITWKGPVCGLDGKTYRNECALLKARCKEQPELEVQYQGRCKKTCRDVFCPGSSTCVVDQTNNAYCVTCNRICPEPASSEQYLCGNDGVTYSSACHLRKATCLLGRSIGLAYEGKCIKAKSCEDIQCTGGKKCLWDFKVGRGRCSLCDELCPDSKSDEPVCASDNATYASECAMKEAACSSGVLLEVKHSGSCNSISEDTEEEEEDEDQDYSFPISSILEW
For experiment [14], the target named is Fibroblast growth factor 2 (Homo sapiens) (UniProt P09038). Description: FGF2 binders on small-molecule microarrays, primary screen, biochemical, small-molecule microarray, 635/667 nm fluorescence (AID 1133). As to conditions: small-molecule microarray binding, FGF2, fluorescence 635/667; higher = more signal.
Chain of Fibroblast growth factor 2 (Homo sapiens) (P09038 whole entry, looked up): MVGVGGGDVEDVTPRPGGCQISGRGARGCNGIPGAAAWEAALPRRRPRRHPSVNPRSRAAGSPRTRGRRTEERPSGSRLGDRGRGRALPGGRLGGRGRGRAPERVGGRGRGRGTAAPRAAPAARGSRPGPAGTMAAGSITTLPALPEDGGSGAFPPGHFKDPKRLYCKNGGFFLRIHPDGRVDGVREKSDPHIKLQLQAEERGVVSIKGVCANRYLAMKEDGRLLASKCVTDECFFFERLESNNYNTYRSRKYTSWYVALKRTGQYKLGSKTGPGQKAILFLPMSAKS
Experiment [15] is described as follows: mitochondrial membrane potential change in A549 cells, profiling panel, cell-based, JC-1 fluorescence, basal, 24 h, 100 nL (AID 1138).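 Note: A549 lung adenocarcinoma cells under basal conditions with no added stimulus; test concentration not given here.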 As to conditions: higher = more signal.
For the next experiment, the system named is Lefty1. Kind of experiment: Lefty1 binders on small-molecule microarrays, primary screen, biochemical, small-molecule microarray, 635/667 nm fluorescence (AID 1139). The settings on record: small-molecule microarray binding, fluorescence 635/667; higher = more signal.
In experiment [16] the test system is wheat germ agglutinin (Triticum aestivum), Alexa647-labelled. Kind of experiment: wheat germ agglutinin binders on compound microarrays, profiling panel, artefact control for SMM control-protein annotation, biochemical, small-molecule microarray, 635/667 nm fluorescence (AID 1140).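 Note: score merges 667 nm feature emission with signal to noise over triplicate slides.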 The settings on record: WGA-A647 binding, 635 nm fluorescence, higher = more signal.

The target of experiment [17] is Luciferin 4-monooxygenase (Photinus pyralis) (UniProt P08659). Description: firefly luciferase enzyme inhibitors, primary screen, biochemical, luminescence, purified enzyme, 2006 set (AID 1141).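 Note: cell-free assay with purified firefly luciferase at 100 ng per well in PBS; test concentration not given here.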 The settings on record: SteadyGlo luminescence, 30 min, higher = more signal, called active from +8 up or from −8 down.
Chain of Luciferin 4-monooxygenase (Photinus pyralis) (P08659 whole entry, looked up): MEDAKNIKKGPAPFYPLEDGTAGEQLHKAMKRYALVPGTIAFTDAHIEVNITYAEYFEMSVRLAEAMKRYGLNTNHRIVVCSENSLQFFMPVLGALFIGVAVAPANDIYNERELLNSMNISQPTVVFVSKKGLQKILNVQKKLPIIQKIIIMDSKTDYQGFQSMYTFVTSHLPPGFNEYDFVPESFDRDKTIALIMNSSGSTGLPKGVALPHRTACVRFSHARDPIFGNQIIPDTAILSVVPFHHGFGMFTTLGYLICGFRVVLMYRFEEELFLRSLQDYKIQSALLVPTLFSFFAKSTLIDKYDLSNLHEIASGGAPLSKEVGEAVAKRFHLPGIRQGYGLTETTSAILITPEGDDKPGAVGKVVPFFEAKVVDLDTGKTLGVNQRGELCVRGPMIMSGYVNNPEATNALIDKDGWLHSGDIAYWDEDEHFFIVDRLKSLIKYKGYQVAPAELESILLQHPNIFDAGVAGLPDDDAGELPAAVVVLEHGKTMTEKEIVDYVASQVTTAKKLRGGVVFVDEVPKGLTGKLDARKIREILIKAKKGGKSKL

Activity calls are given as the source filed them.

Chain of Albumin (Bos taurus) (P02769 whole entry, looked up): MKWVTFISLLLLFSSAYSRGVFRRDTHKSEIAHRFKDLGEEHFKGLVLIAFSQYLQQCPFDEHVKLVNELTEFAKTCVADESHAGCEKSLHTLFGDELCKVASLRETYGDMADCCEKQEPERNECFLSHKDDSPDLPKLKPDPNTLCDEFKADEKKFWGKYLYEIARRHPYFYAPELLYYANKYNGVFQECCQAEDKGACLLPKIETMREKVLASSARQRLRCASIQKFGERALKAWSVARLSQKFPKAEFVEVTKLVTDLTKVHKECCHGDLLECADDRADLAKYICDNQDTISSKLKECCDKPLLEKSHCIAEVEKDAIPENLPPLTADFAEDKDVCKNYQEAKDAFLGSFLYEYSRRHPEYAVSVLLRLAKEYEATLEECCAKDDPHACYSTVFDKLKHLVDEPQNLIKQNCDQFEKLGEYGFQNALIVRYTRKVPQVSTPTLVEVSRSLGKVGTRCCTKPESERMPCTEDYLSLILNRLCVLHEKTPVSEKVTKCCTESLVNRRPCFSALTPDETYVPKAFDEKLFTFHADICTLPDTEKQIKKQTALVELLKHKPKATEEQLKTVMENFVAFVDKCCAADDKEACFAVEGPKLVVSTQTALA

In the case of `C=C(COC)C(=O)CC[C@@H](OC(=O)c1cccnc1)c1ccc(CO)o1`, the composite z-score is 0.158 in the experiment with Albumin (Bos taurus); -0.0362 in experiment [2]; -0.157 in experiment [3]; 0.481 in experiment [4]; 0.387 in experiment [5]; 0.823 in experiment [6]. Also, the composite z-score in the experiment on Sam68 (KHDRBS1) is 0.532; in experiment [7], 0.739; in [8] it was 0.341; in [9], -0.131; in experiment [10], 0.0982; in experiment [11], -0.111. Moreover, the composite z-score is 0.39 in experiment [12]; 1.18 in experiment [13]; 1.46 in experiment [14]; 0.911 in the experiment with Lefty1; -0.0265 in [16]. The composite Z-score in experiment [1] is 0.509 (inactive). Also, the z-score in experiment [15] is 0.217; in experiment [17] it was -2.05 (inactive).
For the compound `CCCCCN1CC=CC23O[C@@H]4/C=C\CCCOC(=O)C4[C@H]2C(=O)N(CCCCCCO)[C@@H]3C1=O` (stereo not given in full), the composite z-score in the experiment with Albumin (Bos taurus) is -0.0739; in [2] it was -0.262; in experiment [3], -0.153; in experiment [4], 0.858; in experiment [5], 2.05; in [6] it was 1.14. For the same compound, the composite z-score was -0.542 in the experiment with Sam68 (KHDRBS1); -1.01 in experiment [7]; -0.74 in [8]; 0.599 in experiment [9]; 0.906 in [10]; 0.929 in [11]. In addition, the composite z-score was -2.05 in experiment [12]; -0.679 in experiment [13]; -0.964 in experiment [14]; 0.0393 with Lefty1; 1.14 in experiment [16]. In experiment [1], the composite Z-score was -0.328 (inactive). For the same compound, the z-score is 1.05 in experiment [15] and -3.28 (inactive) in experiment [17].
Take `CC(C)CNC(=O)[C@@H]1c2ccccc2C(=O)N(Cc2cc(C(F)(F)F)cc(C(F)(F)F)c2)[C@H]1c1ccc(CO)cc1`: the composite z-score with Albumin (Bos taurus) was -0.881; in experiment [2], 0.0596; in experiment [3] it was 0.127; in experiment [4], 0.5; in experiment [5], 0.361; in [6] it was 0.0574. Also, the composite z-score in the experiment on Sam68 (KHDRBS1) was -0.636; in [7] it was -0.629; in [8], -0.928; in [9], -0.137; in experiment [10], -0.569; in experiment [11], 0.093. Besides, the composite z-score is -0.419 in experiment [12]; -0.137 in experiment [13]; -0.124 in experiment [14]; -0.851 in the experiment with Lefty1; 0.204 in experiment [16]. Also, the composite Z-score in experiment [1] is 0.0089 (inactive). Besides, the z-score in experiment [15] is 0.157; in [17], -0.975 (inactive).
For the compound `CC(=CC1CCCCC1)[C@@H](NC(=O)c1ccc(C(F)(F)F)cc1)c1ccc(-c2ccccc2)cc1`, the composite z-score with Albumin (Bos taurus) was 0.938; in [2], -0.0311; in experiment [3], 0.0181; in experiment [4] it was -0.0824; in experiment [5] it was -0.261; in experiment [6], -0.223. Besides, the composite z-score with Sam68 (KHDRBS1) was -0.946; in experiment [7], -0.371; in experiment [8] it was -0.0536; in experiment [9], -0.453; in [10], -0.753; in experiment [11], -0.708. In addition, the composite z-score in experiment [12] was -0.134; in [13], -0.136; in [14] it was -0.58; with Lefty1, -0.795; in [16], 0.165. For the same compound, in [1], the composite Z-score was -0.193 (inactive). The z-score was -0.269 in experiment [15] and 1.25 (inactive) in experiment [17].
Regarding `C=CCNC(=O)[C@@H]1[C@H]2C(=O)O[C@H](c3ccccc3)[C@H](c3ccccc3)N2[C@H](c2ccc(OCCO)cc2)[C@@]12C(=O)Nc1ccccc12`, the composite z-score with Albumin (Bos taurus) was 0.507; in experiment [2] it was 0.0773; in experiment [3], -0.157; in experiment [4] it was 0.692; in experiment [5], 1.91; in experiment [6] it was 0.262. Moreover, the composite z-score with Sam68 (KHDRBS1) turned out to be 1.29; in [7], 0.228; in experiment [8], 1.11; in experiment [9] it was 0.797; in [10] it was 1.22; in [11], 0.102. The composite z-score is 0.934 in experiment [12]; 1.1 in [13]; 0.516 in [14]; 1.03 in the experiment with Lefty1; 0.496 in experiment [16]. Moreover, the composite Z-score in [1] is -0.551 (inactive). The values for the z-score in [15] and in experiment [17] were 0.253 and -8.15 (active), respectively.
With `COCCOC(=O)N1C(=O)[C@@]2(c3ccccc31)[C@H](c1ccc(O)cc1)N1[C@H](c3ccccc3)[C@H](c3ccccc3)OC(=O)[C@H]1[C@@H]2C(=O)N1CCc2cc(OC)c(OC)cc2C1`, the composite z-score with Albumin (Bos taurus) was -0.361; in [2], 0.128; in experiment [3], 0.0712; in experiment [4], 0.136; in experiment [5], 1.76; in [6], 0.288. Further, the composite z-score stood at 1.32 with Sam68 (KHDRBS1); 1.44 in experiment [7]; 1.13 in experiment [8]; 1.7 in experiment [9]; 0.848 in experiment [10]; 0.341 in experiment [11]. Moreover, the composite z-score came out at 0.107 in [12]; 1.35 in experiment [13]; 1.85 in experiment [14]; 1.14 with Lefty1; 0.216 in [16]. In addition, the composite Z-score in experiment [1] was 2.47 (inactive). Also, the z-score in experiment [15] is 0.355; in [17], -0.704 (inactive).
